Laboratory results published in PubChem BioAssay (NCATS).
Results filed as inconclusive are left out. Calls of active or inactive are those of the source. Calls follow the shape of the dose curve; as a rule, active = well fitted inhibition curve with a large enough effect; inconclusive = small, poorly fitted or top-dose-only effect; inactive = flat fitted curve, though single readings scatter.

Key:
Experiment in all cases: qHTS profiling for inhibitors of Plasmodium falciparum proliferation (AID 504749); also: nearly all actives have a fitted effect of over 60% in size
Conditions in all cases: P. falciparum in erythrocytes, SYBR Green DNA, 72 h; series mostly up to 28.7 µM
[1] = system: CP215
Outline: (§1)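 Each compound contacts P. falciparum-infected red blood cells for 72 h at 37 C; lysis buffer (Tris, EDTA, saponin, Triton X, SYBR Green I) is added and fluorescence measured next morning; values normalized to controls.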

[2] = system: CP217
Outline: as §1

[3] = system: CP237
Outline: as §1

[4] = system: CP238
Outline: as §1

[5] = system: CP247
Outline: as §1

[6] = system: CP252
Outline: as §1

[7] = system: CP256
Outline: as §1

[8] = system: CP260
Outline: as §1

[9] = system: CP262
Outline: as §1

[10] = system: CP265
Outline: as §1

[11] = system: CP266
Outline: as §1

[12] = system: CP268
Outline: as §1

[13] = system: CP269
Outline: as §1

[14] = system: CP286
Outline: as §1

[15] = system: CP291
Outline: as §1

[16] = system: CP297
Outline: as §1

[17] = system: CP305
Outline: as §1

[18] = system: CP315
Outline: as §1

[19] = system: CP325
Outline: as §1

[20] = system: CP250
Outline: as §1

Measured: Potency
Potency is read from the fitted curve at half-maximal effect.

CCOC(=O)c1ccccc1O
not listed: [20]
inactive: all other assays above

COC(=O)C1=C(C)NC(C)=C(C(=O)OCC(C)C)C1c1ccccc1[N+](=O)[O-] (configuration not stated)
active: [7] 10 µM | [14] 8.91 µM | [15] 12 µM | [16] 16.9 µM | [19] 12 µM

Cc1ccc(C(=O)c2ccc(CC(=O)O)n2C)cc1
inactive: all assays above

COc1cc(CNC(=O)CCCC/C=C/C(C)C)ccc1O
not listed: [11]
inactive: all other assays above

Nc1ccc(O)c(C(=O)O)c1
not listed: [11]
inactive: all other assays above

CC1OC1P(=O)(O)O (configuration not stated)
not listed: [8]
inactive: all other assays above

Cc1nc2ccccc2n1Cc1ccc(Cl)cc1
inactive: [3] | [4] | [20] | [8] | [12] | [13] | [14] | [15] | [16] | [17] | [18]

COc1cc(/C=C/C(=O)CC(=O)/C=C/c2ccc(O)c(OC)c2)ccc1O
active: [1] 16.9 µM | [5] 8.91 µM | [20] 8.91 µM | [16] 13.5 µM

CN(C)c1ccc(C(=C2C=CC(=[N+](C)C)C=C2)c2ccccc2)cc1
inactive: [9]
active: [2] 11.2 µM | [3] 8.91 µM | [5] 6.31 µM | [20] 11.2 µM | [6] 12.6 µM | [7] 10 µM | [8] 7.08 µM | [10] 11.2 µM | [11] 12 µM | [13] 10.7 µM | [14] 2 µM | [19] 12 µM

c1ccc2sc(SN3CCOCC3)nc2c1
not listed: [8]
inactive: all other assays above

Oc1c(Br)cc(Br)c2cccnc12
not listed: [9]
inactive: all other assays above
